From the supplement of paper PMC10849652
The full data set covers some 7,900 targets. This sample favours those with a hit. About 0.6% of all pairs of compound and target were hits.

What was measured:
Test in all cases: log2 fold change, soluble protein after heating vs DMSO (PISA); higher = thermal stabilisation; K562 cells, 10 uM, 30 min; active = over 0.2 and 3.5 SD of the protein, either way, in both replicates (recomputed)
[1] = compound: C#Cc1cccc(Nc2ncnc3cc(OCCOC)c(OCCOC)cc23)c1 [erlotinib]
Outline: (§1)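 Soluble protein was quantified by TMTpro 16plex LC-MS/MS after channel sums were equalised. It was obtained as the supernatant after 21,000xg for 90 min from pooled aliquots of K562 cells (2×10^6 cells/mL, 10 μM compound, 30 min) heated for 3 min across 48°C-58°C and extracted in PBS with 0.5% NP-40 at 4°C. Thermal stability values are relative to control samples and come from duplicates. They are given as log2 fold changes.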

[2] = compound: C/C(=N\NC(=O)C1=CC(=CC=C1)S(=O)(=O)N2CCOCC2)/C3=C(C=CC(=C3)Cl)O
Outline: as §1

[3] = compound: C1=CC(=C(C=C1Cl)C2=NC3=NC=CN=C3C(=N2)NC4=CC=NC=C4)F
Outline: as §1

[4] = compound: C1=CC(=CC=C1C2=NC3=C(N2)C=C(C=C3)C(=O)N)OC4=CC=C(C=C4)Cl
Outline: as §1

[5] = compound: C1=CC2=C(C=CC(=C2)/C=C\3/C(=O)NC(=NCC4=CC=CS4)S3)N=C1
Outline: as §1

[6] = compound: C1=CC2=NC=CN=C2C=C1/C=C/3\C(=O)NC(=O)S3
Outline: as §1

[7] = compound: C1=CC=C(C=C1)C2=NC(=C(N2)C3=CC=NC=C3)C4=CC(=C(C=C4)Cl)O
Outline: as §1

[8] = compound: C1=CC=C2C(=C1)C3=NNC4=CC=CC(=C43)C2=O
Outline: as §1

[9] = compound: C1CCN(C1)C(=O)NC2=CC=CC(=C2)NC3=NC=C(C(=N3)NCCC4=CN=CN4)Br
Outline: as §1

[10] = compound: C1CN(CCC1(CC2=CC=C(C=C2)Cl)N)C3=NC=NC4=C3C=CN4
Outline: as §1

[11] = compound: C1COCCN1CCN2C3=CC=CC=C3N=C2NC(=O)C4=CC(=CC=C4)[N+](=O)[O-] [IRAK-1-4 Inhibitor I]
Outline: as §1

[12] = compound: C=CC(=O)N1CCC[C@@H](n2nc(-c3ccc(Oc4ccccc4)cc3)c3c(N)ncnc32)C1 [ibrutinib]
Outline: as §1

[13] = compound: CC(=O)c1cnc2ccc(-c3cc(Cl)c(O)c(Cl)c3)nc2c1N[C@H]1CC[C@H](CN(C)C)CC1
Outline: as §1

[14] = compound: CC(C)(C)Cn1c(N)nc2ccc(-c3[nH]c(C(C)(C)C)nc3-c3ccc(F)cc3)nc21 [ralimetinib]
Outline: as §1

[15] = compound: CC(C)(O)CC(=O)NCCn1ccc2ncnc(Nc3ccc(Oc4cccc(C(F)(F)F)c4)c(Cl)c3)c21
Outline: as §1

[16] = compound: CC(C)C1=C2N=C(C=C(N2N=C1)NCC3=CC=CC=C3)NCCCCCCN
Outline: as §1

[17] = compound: CC(C)C[C@@H](C=O)NC(=O)[C@H](CC(C)C)NC(=O)[C@H](CC(C)C)NC(=O)OCc1ccccc1
Outline: as §1

[18] = compound: CC(C)N(C[C@H]1O[C@@H](n2cnc3c(N)ncnc32)[C@H](O)[C@@H]1O)[C@H]1C[C@@H](CCc2nc3cc(C(C)(C)C)ccc3[nH]2)C1 [pinometostat]
Outline: as §1

[19] = compound: CC1=C(C(CC(=O)N1)C2=CC=C(C=C2)C(F)(F)F)C(=O)NC3=C(C=C4C(=C3)C=NN4)F
Outline: as §1

[20] = compound: CC1=C(C2=C(C=C1)C(=O)C3=CC=CC=C3N2CCCN)C
Outline: as §1

Measured: log2 fold change

TAOK3 (UniProt Q9H2K8)
Sequence of UniProt Q9H2K8 (Q9H2K8 whole entry, looked up): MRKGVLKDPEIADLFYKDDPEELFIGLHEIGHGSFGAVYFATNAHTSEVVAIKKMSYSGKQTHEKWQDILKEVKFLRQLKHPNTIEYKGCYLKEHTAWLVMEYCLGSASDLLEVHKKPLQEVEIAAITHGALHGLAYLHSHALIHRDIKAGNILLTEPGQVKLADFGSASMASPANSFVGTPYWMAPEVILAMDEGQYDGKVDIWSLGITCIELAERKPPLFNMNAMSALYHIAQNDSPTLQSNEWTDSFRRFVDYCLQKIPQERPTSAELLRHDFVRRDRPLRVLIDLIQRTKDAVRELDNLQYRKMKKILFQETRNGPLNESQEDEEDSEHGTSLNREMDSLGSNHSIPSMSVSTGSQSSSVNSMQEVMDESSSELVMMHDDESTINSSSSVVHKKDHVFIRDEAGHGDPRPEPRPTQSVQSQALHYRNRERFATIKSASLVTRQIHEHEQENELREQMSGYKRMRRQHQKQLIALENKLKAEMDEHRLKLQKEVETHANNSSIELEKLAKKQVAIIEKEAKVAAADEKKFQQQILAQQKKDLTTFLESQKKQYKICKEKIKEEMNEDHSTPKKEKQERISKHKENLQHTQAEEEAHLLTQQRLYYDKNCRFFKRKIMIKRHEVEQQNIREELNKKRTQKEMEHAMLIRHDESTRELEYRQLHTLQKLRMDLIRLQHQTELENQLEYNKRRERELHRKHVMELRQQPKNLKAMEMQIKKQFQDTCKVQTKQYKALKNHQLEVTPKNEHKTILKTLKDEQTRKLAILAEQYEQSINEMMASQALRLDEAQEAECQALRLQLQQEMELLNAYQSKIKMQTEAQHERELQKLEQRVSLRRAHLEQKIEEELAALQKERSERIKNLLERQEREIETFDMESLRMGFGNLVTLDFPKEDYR
inactive: [1] -0.017 | [2] 0.08 | [3] 0.009 | [4] 0.037 | [5] 0.02 | [6] 0.018 | [7] 0.018 | [8] -0.007 | [9] -0.044 | [10] 0.007 | [11] 0.007 | [12] 0.002 | [14] 0.009 | [15] -0.011 | [16] 0.007 | [17] 0.033 | [18] 0.012 | [19] 0.003 | [20] 0.035
active: [13] -0.48

STAT5B (UniProt P51692)
inactive: [1] 0.027 | [2] -0.148 | [3] 0.035 | [4] 0.071 | [5] 0.028 | [6] -0.013 | [7] -0.007 | [8] -0.061 | [9] -0.077 | [10] -0.013 | [11] -0.153 | [12] -0.146 | [13] 0.018 | [14] 0.121 | [15] -0.401 | [16] -0.119 | [17] 0.044 | [18] -0.095 | [19] -0.109 | [20] -0.022

SLC25A39 (UniProt Q9BZJ4)
Sequence of UniProt Q9BZJ4 (Q9BZJ4 whole entry, looked up): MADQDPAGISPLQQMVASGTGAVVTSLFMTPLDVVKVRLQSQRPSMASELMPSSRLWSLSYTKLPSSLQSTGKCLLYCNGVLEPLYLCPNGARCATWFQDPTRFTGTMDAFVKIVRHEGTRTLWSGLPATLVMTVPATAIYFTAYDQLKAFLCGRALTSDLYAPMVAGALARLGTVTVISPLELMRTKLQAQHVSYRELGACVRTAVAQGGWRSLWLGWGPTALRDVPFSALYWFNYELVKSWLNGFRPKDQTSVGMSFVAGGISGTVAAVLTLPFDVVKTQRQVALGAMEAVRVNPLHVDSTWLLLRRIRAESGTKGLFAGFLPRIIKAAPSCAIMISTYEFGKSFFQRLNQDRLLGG
active: [16] -0.673
inactive: [1] -0.072 | [2] -0.217 | [3] 0.038 | [4] 0.062 | [5] 0.193 | [6] 0.118 | [7] -0.042 | [8] -0.046 | [9] -0.186 | [10] 0.112 | [11] 0.037 | [12] 0.032 | [13] 0.068 | [14] -0.035 | [15] -0.112 | [17] 0.035 | [18] 0.294 | [19] -0.129 | [20] -0.11

SRP68 (UniProt Q9UHB9)
Sequence of UniProt Q9UHB9 (Q9UHB9 whole entry, looked up): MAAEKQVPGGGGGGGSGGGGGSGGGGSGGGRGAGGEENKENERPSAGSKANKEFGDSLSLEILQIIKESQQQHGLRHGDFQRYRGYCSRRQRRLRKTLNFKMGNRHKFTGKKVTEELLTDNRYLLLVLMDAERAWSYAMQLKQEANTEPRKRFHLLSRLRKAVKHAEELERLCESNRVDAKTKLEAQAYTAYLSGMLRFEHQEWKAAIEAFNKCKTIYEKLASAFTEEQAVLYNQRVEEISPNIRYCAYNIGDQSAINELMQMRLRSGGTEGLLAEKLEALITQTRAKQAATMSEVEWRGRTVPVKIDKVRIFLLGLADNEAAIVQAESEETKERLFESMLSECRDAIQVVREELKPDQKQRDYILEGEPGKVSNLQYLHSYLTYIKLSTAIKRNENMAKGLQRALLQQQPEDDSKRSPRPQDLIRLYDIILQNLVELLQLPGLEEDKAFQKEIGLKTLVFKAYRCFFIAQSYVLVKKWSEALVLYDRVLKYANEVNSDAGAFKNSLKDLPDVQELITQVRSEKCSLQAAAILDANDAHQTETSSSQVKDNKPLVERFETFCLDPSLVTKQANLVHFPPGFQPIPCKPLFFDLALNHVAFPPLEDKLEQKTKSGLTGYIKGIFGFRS
active: [20] -0.345
inactive: [1] 0.047 | [2] 0.034 | [3] -0.043 | [4] -0.071 | [5] 0.011 | [6] 0.01 | [7] 0.002 | [8] -0.087 | [9] 0.015 | [10] -0.107 | [11] -0.118 | [12] -0.037 | [13] 0.014 | [14] 0.071 | [15] -0.065 | [16] -0.272 | [17] 0.065 | [18] 0.145 | [19] -0.016

STEAP3 isoform 2 (UniProt Q658P3)
inactive: [1] 0.053 | [2] 0.038 | [3] 0.017 | [4] -0.019 | [5] 0.053 | [6] 0.02 | [7] -0.008 | [8] 0.004 | [9] -0.036 | [10] 0.032 | [11] -0.002 | [12] -0.005 | [13] -0.067 | [14] 0.013 | [15] -0.087 | [16] -0.011 | [17] 0.032 | [18] 0.043 | [19] 0.019 | [20] 0.044

SLC25A36 (UniProt Q96CQ1)
Sequence of UniProt Q96CQ1 (Q96CQ1 whole entry, looked up): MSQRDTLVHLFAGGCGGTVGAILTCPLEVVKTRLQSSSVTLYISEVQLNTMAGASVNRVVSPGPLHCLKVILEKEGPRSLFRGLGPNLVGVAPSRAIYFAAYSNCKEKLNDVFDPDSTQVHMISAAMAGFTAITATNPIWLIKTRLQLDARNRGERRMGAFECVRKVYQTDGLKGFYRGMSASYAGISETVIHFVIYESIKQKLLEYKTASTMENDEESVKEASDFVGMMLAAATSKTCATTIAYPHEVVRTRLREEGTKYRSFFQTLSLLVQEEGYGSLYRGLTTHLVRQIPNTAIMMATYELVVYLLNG
inactive: [1] -0.077 | [2] 0.008 | [3] -0.083 | [4] 0.003 | [5] 0.031 | [6] 0.102 | [7] -0.104 | [8] -0.034 | [9] 0.053 | [10] 0.068 | [11] 0.048 | [12] 0.066 | [13] 0.029 | [14] 0.019 | [15] -0.167 | [16] -0.03 | [17] 0.007 | [18] 0.01 | [19] 0.108 | [20] 0.012

TIAL1 isoform 2 (UniProt Q01085)
Sequence of UniProt Q01085 (Q01085 whole entry, looked up): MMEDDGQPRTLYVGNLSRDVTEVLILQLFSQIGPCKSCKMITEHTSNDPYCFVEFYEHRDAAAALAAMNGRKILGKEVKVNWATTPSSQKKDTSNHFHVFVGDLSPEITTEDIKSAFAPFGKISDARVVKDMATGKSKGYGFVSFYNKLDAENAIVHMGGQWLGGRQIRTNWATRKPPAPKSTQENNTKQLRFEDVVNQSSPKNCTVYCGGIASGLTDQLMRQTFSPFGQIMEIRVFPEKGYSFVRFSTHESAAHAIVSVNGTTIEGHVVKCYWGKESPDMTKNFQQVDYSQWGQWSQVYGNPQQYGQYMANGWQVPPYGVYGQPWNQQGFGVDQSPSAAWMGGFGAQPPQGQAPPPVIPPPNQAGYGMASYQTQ
active: [20] 0.238
inactive: [1] 0.013 | [2] -0.004 | [3] 0.002 | [4] 0 | [5] 0.02 | [6] 0.008 | [7] -0.026 | [8] 0.018 | [9] 0.032 | [10] -0.004 | [11] 0.044 | [12] 0.011 | [13] -0.035 | [14] -0.05 | [15] 0.001 | [16] 0.106 | [17] 0.019 | [18] -0.039 | [19] -0.02

SRSF4 (UniProt Q08170)
inactive: [1] -0.054 | [2] 0.015 | [3] -0.325 | [4] 0.05 | [5] -0.155 | [6] -0.072 | [7] -0.024 | [8] -0.109 | [9] 0.007 | [10] -0.254 | [11] -0.306 | [12] 0.069 | [13] -0.261 | [14] 0.125 | [15] 0.088 | [16] -0.174 | [17] 0.019 | [18] 0.126 | [19] -0.009 | [20] -0.379

SLC6A6 (UniProt P31641)
inactive: [1] 0.001 | [2] 0.013 | [3] 0.123 | [4] -0.005 | [5] 0.003 | [6] 0.055 | [7] 0.007 | [8] -0.054 | [9] 0.087 | [10] 0.083 | [11] -0.025 | [12] 0.036 | [13] -0.045 | [14] -0.186 | [15] -0.033 | [16] 0.107 | [17] 0.101 | [18] -0.071 | [19] -0.025 | [20] -0.181

SMC5 (UniProt Q8IY18)
inactive: [1] -0.041 | [2] 0.091 | [3] -0.091 | [4] 0.04 | [5] 0.014 | [6] 0.005 | [7] -0.017 | [8] -0.141 | [9] 0.042 | [10] 0.116 | [11] 0.041 | [12] 0.062 | [13] -0.045 | [14] 0.046 | [15] 0.029 | [16] 0.161 | [17] 0.036 | [18] 0.008 | [19] -0.031
active: [20] -0.332

SSR4 (UniProt P51571)
Sequence of UniProt P51571 (P51571 whole entry, looked up): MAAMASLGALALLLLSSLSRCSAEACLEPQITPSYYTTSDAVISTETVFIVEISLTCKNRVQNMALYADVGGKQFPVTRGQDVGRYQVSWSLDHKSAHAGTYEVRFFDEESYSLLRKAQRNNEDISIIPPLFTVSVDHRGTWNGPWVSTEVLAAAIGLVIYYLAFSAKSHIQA
inactive: [1] -0.016 | [2] 0.055 | [3] 0.041 | [4] 0.051 | [5] 0.059 | [6] 0.007 | [7] -0.031 | [8] -0.002 | [9] 0 | [10] -0.025 | [11] 0.003 | [12] 0.032 | [13] -0.033 | [14] 0.049 | [15] -0.034 | [16] -0.03 | [17] 0.032 | [18] -0.028 | [19] -0.015 | [20] 0.09

SUGP1 (UniProt Q8IWZ8)
Sequence of UniProt Q8IWZ8 (Q8IWZ8 whole entry, looked up): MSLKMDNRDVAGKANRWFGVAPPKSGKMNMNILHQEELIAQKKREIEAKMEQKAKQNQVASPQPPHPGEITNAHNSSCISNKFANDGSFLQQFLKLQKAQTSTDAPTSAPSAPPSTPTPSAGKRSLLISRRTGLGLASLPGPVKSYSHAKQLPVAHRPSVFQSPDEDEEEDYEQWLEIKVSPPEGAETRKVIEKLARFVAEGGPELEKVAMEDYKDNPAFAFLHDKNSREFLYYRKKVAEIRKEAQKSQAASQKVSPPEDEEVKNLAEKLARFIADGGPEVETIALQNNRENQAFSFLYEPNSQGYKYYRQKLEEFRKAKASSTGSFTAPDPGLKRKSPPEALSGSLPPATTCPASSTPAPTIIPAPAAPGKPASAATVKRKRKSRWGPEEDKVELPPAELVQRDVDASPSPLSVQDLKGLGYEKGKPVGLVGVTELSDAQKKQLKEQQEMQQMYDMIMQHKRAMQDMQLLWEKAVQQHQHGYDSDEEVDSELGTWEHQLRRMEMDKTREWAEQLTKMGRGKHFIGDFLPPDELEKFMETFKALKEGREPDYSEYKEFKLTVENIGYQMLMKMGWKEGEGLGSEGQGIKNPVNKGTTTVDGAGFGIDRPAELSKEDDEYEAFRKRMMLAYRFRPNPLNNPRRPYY
inactive: [1] 0.039 | [2] 0.093 | [3] -0.027 | [4] -0.029 | [5] -0.01 | [6] 0.005 | [7] 0 | [8] -0.012 | [9] -0.03 | [10] -0.001 | [11] 0.008 | [12] -0.024 | [13] -0.08 | [14] -0.023 | [15] -0.003 | [16] -0.127 | [17] 0.061 | [18] -0.017 | [19] 0.011 | [20] -0.003

SPINDOC (UniProt Q9BUA3)
inactive: [1] -0.013 | [2] -0.017 | [3] -0.01 | [4] -0.044 | [5] 0.036 | [6] 0.074 | [7] -0.063 | [8] -0.066 | [9] -0.129 | [10] 0.09 | [11] 0.029 | [12] 0.089 | [13] 0.017 | [14] 0.084 | [15] -0.01 | [16] 0.103 | [17] 0 | [18] 0.075 | [19] 0.093 | [20] -0.24

SLC9A6 isoform 2 (UniProt Q92581)
inactive: [1] -0.024 | [2] 0.014 | [3] 0.053 | [4] 0.026 | [5] -0.009 | [6] 0.029 | [7] -0.04 | [8] -0.056 | [9] -0.013 | [10] 0.031 | [11] 0.052 | [12] 0.024 | [13] 0.005 | [14] -0.056 | [15] -0.02 | [16] 0.038 | [17] 0.042 | [18] 0.083 | [19] 0.021 | [20] 0.023

STX17 (UniProt P56962)
Sequence of UniProt P56962 (P56962 whole entry, looked up): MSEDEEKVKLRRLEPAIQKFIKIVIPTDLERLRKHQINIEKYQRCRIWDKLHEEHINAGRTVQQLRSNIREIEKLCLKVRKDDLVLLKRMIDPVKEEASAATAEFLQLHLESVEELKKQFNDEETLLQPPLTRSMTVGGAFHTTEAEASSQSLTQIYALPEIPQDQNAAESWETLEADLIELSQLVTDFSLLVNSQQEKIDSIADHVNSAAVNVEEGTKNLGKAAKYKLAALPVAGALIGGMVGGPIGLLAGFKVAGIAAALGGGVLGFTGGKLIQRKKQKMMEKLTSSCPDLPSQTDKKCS
inactive: [1] 0.206 | [2] 0.003 | [3] 0.124 | [4] 0.015 | [5] 0.041 | [6] 0.016 | [7] -0.01 | [8] 0.059 | [9] -0.004 | [10] 0.027 | [11] -0.062 | [12] 0.002 | [13] 0.031 | [14] 0.037 | [15] -0.063 | [16] -0.235 | [17] 0.028 | [18] 0.006 | [19] 0.062 | [20] 0.138

SYMPK (UniProt Q92797)
Sequence of UniProt Q92797 (Q92797 whole entry, looked up): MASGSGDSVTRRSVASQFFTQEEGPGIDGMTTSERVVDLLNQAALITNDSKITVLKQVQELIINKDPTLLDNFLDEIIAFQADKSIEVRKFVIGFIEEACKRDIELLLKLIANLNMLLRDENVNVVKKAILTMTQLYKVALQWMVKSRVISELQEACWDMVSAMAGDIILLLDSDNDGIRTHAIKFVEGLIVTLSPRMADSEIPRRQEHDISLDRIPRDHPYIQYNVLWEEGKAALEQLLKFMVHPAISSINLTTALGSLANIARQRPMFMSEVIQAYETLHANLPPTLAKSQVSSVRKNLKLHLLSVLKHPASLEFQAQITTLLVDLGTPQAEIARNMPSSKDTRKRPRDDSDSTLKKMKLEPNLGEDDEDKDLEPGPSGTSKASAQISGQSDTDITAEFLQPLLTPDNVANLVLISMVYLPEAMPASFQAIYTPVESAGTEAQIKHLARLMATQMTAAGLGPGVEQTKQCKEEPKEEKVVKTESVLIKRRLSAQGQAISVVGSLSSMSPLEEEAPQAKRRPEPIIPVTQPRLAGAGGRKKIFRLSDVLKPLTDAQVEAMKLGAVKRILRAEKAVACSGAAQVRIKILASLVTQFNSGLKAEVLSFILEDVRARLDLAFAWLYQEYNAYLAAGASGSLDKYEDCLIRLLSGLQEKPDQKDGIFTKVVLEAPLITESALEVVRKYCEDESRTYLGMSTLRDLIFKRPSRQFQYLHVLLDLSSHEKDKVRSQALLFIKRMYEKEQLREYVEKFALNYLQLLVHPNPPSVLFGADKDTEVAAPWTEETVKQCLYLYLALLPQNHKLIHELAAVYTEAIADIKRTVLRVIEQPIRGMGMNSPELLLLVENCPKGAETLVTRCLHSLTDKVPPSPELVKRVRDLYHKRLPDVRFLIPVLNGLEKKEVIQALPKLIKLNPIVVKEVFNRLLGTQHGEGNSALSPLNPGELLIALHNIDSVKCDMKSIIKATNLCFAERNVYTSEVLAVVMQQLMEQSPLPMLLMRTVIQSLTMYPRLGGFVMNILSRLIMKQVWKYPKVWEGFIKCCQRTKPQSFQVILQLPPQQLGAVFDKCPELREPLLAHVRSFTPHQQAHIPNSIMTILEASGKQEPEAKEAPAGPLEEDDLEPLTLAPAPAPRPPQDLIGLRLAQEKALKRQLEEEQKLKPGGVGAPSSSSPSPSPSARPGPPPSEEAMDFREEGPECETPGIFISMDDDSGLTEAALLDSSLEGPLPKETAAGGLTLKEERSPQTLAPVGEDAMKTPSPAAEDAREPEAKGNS
inactive: [1] -0.005 | [2] 0.179 | [3] 0.005 | [4] -0.114 | [5] 0.189 | [6] 0.033 | [7] 0.093 | [8] -0.065 | [9] -0.101 | [10] 0.04 | [11] -0.029 | [12] -0.087 | [13] -0.057 | [14] 0.099 | [15] -0.296 | [16] -0.026 | [17] -0.061 | [18] -0.115 | [19] 0.078 | [20] -0.033
